Assay results: PubChem BioAssay AID504832 (National Center for Advancing Translational Sciences (NCATS), 2011)
The whole screen tested about 310,000 compounds, of which about 18,000 (5.8%) were called active. Entries that show only a call come without a potency. Roughly 22% stayed inconclusive and do not appear here. The call rests on the fitted dose curve; in most records, active means well fitted inhibition curve with a large enough effect; inconclusive means small, poorly fitted or top-dose-only effect, or another doubt; inactive means no such curve, though single readings can be large or run the other way. Only a selection was taken, and actives are over-represented in it overall.

Test: Primary qHTS for delayed death inhibitors of the malarial parasite plastid, 48 hour incubation
Details: P. falciparum luciferase growth in erythrocytes; series mostly up to 28.7 µM
Procedure, shortened: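 In quantitative HTS format, infected erythrocytes bearing luciferase-reporter parasites were treated for a single generation at 37 C. Luminescence after adding detection reagent served as the growth measure.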
Potency means the concentration at half of the fitted maximal effect.

SMILES | Potency | activity change, negative = inhibition
Cc1ccc(S(=O)(=O)N2CCN(C(=O)c3ccc(-n4cncn4)c([N+](=O)[O-])c3)CC2)cc1 | inactive | 
COc1ccc(COC(=O)NC(C(=O)O)c2ccccc2)cc1 (stereo not drawn) | inactive | 
CC1(C)NC(=O)N(CC(=O)Nc2cc(C(F)(F)F)cc(C(F)(F)F)c2)C1=O | inactive | 
Cn1cncc1COC(=O)c1ccc(Cl)cc1 | inactive | 
COc1cc(/C=C2\C(=N)N3N=C(CC(=O)N4CCOCC4)SC3=NC2=O)cc(OC)c1OC | inactive | 
CCc1ccc(NC(=O)N[C@H](C(=O)O)C(C)CC)cc1 (stereo partly drawn) | inactive | 
COc1ccccc1C(=O)N(Cc1ccc(C)o1)C1CCS(=O)(=O)C1 (stereo not drawn) | inactive | 
CN(C)[C@@H]1C(=O)C(C(N)=O)=C(O)[C@@]2(O)C(=O)C3=C(O)c4c(O)ccc(Cl)c4[C@@H](O)[C@H]3C[C@@H]12 | 2.08 µM (active) | 
COc1cc2c(C(=O)N(C)c3cc(Cl)ccc3OC)cn(C)c(=O)c2cc1OC | inactive | 
CN(C)CCCO/N=C(\c1ccccc1)c1ccncc1 | inactive | 
COc1ccc(C(=O)COC(=O)Cn2cnc3c2c(=O)n(C)c(=O)n3C)c(OC)c1 | inactive | 
CC(Sc1ncnc2c1cnn2-c1ccccc1)C(=O)Nc1ccc(N2CCOCC2)cc1 (stereo not drawn) | inactive | 
CC1CC(C)CN(c2ccc(S(=O)(=O)N3CCOCC3)cc2)C1 (stereo not drawn) | inactive | 
CCN(CC(=O)Nc1c(F)cccc1F)C(=O)C1CCC1 | inactive | 
Cc1ccc2oc(C(=O)N3CCN(C)C[C@@H]3C(C)C)c(C)c2c1 | inactive | 
CCn1ccnc1CN(C)C(=O)c1cc(COc2ccc(Cl)cc2OC)on1 | inactive | 
COc1cccc(OCc2nnc3n2N=C(c2ccccc2)C(CC(=O)O)S3)c1 (stereo not drawn) | inactive | 
COc1ccc(NC(=O)C2CCC(CNS(=O)(=O)c3csc(C(N)=O)c3)CC2)cc1OC (stereo not drawn) | inactive | 
Cc1ccn2c(=O)nc(SCC(=O)NCc3ccc(F)cc3)nc2c1 | inactive | 
COc1cc(C(=O)Nn2c(CC(C)C)nc3ccccc3c2=O)cc(OC)c1OC | inactive | 
CC(Sc1nnc(COc2ccccc2)n1-c1ccccc1)C(=O)O (stereo not drawn) | inactive | 
COc1ccc(/C=C(\C#N)C(=O)OCC(=O)N(C)C2CCS(=O)(=O)C2)cc1 (stereo not drawn) | inactive | 
COC(=O)c1ccc(/C=N/NC(=O)C(=O)N2CCCCCC2)cc1 | inactive | 
O=C(NNC(=O)C1CCCC1)c1ccc(F)cc1 | inactive | 
CNC(=O)c1sc(Nc2ccc(OCc3ccccc3)cc2)nc1C | inactive | 
COc1ccc(N(Cc2cc3ccc(C)cc3[nH]c2=O)S(=O)(=O)c2ccccc2)cc1 | inactive | 

SMILES | Potency | activity change, negative = inhibition
O=c1oc2ccccc2c(NC2CCCCC2)c1NS(=O)(=O)c1ccc(Cl)cc1 | inactive | 
COCCN(C(=O)CC1CCCCC1)c1c(N)n(CC(C)C)c(=O)[nH]c1=O | inactive | 
c1ccc2cc(CCCc3cc4ccccc4cn3)ncc2c1 | inactive | 
CCOC(=O)N/N=C/c1cccnc1 | inactive | 
CC(=O)c1ccc(NC(=O)c2cc(-c3cccs3)on2)cc1 | inactive | 
CC1CCN(C(=O)Cn2cc(C(=O)c3ccco3)c3ccccc32)CC1 | 9.28 µM (active) | 
CCOc1ccc(C(CC(=O)O)NC(=O)Cc2ccccc2)cc1OC (stereo not drawn) | inactive | 
CO[C@H]1[C@@H]2C=CO[C@@H](O[C@H]3O[C@@H](CO)[C@H](O)[C@@H](O)[C@@H]3O)[C@@H]2[C@@]2(CO)O[C@@H]12 | inactive | 
Cc1cccc(N2CCN(c3ccc(NC(=O)/C=C\C(=O)O)cc3)CC2)c1 | 8.28 µM (active) | 
Cc1n[nH]c(=O)c2c(NC(=O)CSc3cc(Cl)ccc3Cl)oc(C)c12 | inactive | 
COc1ccccc1N1CC(C(=O)NCCN2C(=O)S/C(=C\c3cccnc3)C2=O)CC1=O (stereo not drawn) | inactive | 
CN(CC#CCC(c1ccccc1)c1ccccc1)C(C)(C)C | 9.28 µM (active) | 
CC(=O)NCC(=O)N1CCC(n2nccc2NC(=O)CCCc2ccccc2)CC1 | inactive | 
CC(C)COC(=O)n1c(=O)oc2ccc(S(=O)(=O)N3CCCCC3)cc21 | 10.4 µM (active) | 
CN(C)CCCN=Cc1c(O)n(Cc2ccco2)c(=O)[nH]c1=O | inactive | 
COc1ccc2[nH]c(=O)c(CN(CC3CCCO3)C(=O)Nc3ccccc3)cc2c1 (stereo not drawn) | inactive | 
Cc1cc(C(=O)NC2CC(C)(C)Cc3c2cnn3-c2ccccc2)n[nH]1 (stereo not drawn) | inactive | 
O/N=C(\C[n+]1ccccc1)c1ccc(Br)cc1 |  | -29.6% [at 0.00184 µM] (inactive)
CC(=O)Oc1cccc(C(=O)Nc2ccccc2NC(=O)c2cccc(OC(C)=O)c2)c1 | inactive | 
CC(C)Oc1ccc(C(CC(=O)N2CCOCC2)C(C)C)cc1 (stereo not drawn) | inactive | 
Cc1cc(C(=O)N/N=C/c2ccccn2)c2ccccc2n1 | inactive | 
COc1ccc(C(O)(C2CCCCC2)C(CN2CCCC2)c2ccccc2)cc1 (stereo not drawn) | 11.7 µM (active) | 
N#Cc1ccc(C(=O)OCC(=O)NC(=O)NC2CCCCC2)cc1 | inactive | 
O=C(Nc1ccncc1)c1c(F)cccc1F | inactive | 
CCCOc1ccc(Cc2c(O)nc(N)[nH]c2=O)cc1C | inactive | 
Cc1cccc(C)c1Nc1c(-c2ccccc2O)nc2ncccn12 | 2.94 µM (active) | 

SMILES | Potency | activity change, negative = inhibition
Cc1ccccc1Nc1c(-c2ccccc2)nc2ncccn12 | inactive | 
CC(C)CC(=O)Nc1ccc(Cc2ccncc2)cc1 | inactive | 
Cc1cc(=O)oc2c3c(cc(OCC(=O)NCCC(=O)N[C@@H](C)C(=O)O)c12)OC(C)(C)CC3 | inactive | 
Cc1[nH]nc(-c2ccc(OCc3cnn(-c4ccccc4)c3)cc2O)c1Oc1ccc(Cl)cc1 | 5.22 µM (active) | 
CCC(c1nnnn1Cc1ccco1)N(CCc1ccccc1)Cc1cc2ccc(OC)cc2[nH]c1=O (stereo not drawn) | 5.86 µM (active) | 
Cc1cccc(NC(=O)Cn2cc(C(=O)c3ccco3)c3ccccc32)c1 | inactive | 
COc1ccc(CC(=O)NC2CCSc3ccccc32)cc1OC (stereo not drawn) | inactive | 
COc1ccccc1-c1sc2ccccc2c1-c1ccc(C(C)=O)cc1 | inactive | 
CCOC(=O)c1nnn(-c2nonc2-n2cccc2)c1CN1CCC(C(=O)OCC)CC1 | 0.185 µM (active) | 
Cc1cc(NC(=O)c2cc(-c3cccs3)on2)nn1Cc1ccc(Cl)cc1 | 10.4 µM (active) | 
COc1ccccc1NC(=O)N1CCCC1C(=O)NCc1cccs1 (stereo not drawn) | inactive | 
O=C(N/N=C/c1cccnc1)c1ccc(NC(=O)c2ccc(F)cc2)cc1 | inactive | 
COc1ccccc1CNC(=O)COC(=O)CNS(=O)(=O)c1ccc(NC(C)=O)cc1 | inactive | 
Cc1ccc(OCC(=O)Nc2ccc3oc(=O)ccc3c2)cc1C | inactive | 
CC(C)CNC(=O)C(=O)NCC(c1ccc2c(c1)OCO2)N1CCOCC1 (stereo not drawn) | inactive | 
C/C(=N/OC(=O)c1c(-c2c(F)cccc2Cl)noc1C)c1cnccn1 | inactive | 
CC(C)n1c(=O)c(C=Nc2ccc(Br)cc2)c(O)n(Cc2ccco2)c1=O | 13.1 µM (active) | 
CC1=CC(=Cc2sc3ccccc3[n+]2C)C=C(C)O1 | 0.928 µM (active) | 
Cn1cccc1C(=O)N1CCc2ccccc2C1 | inactive | 
CCN(CC)C(=O)N(CC)Cc1ccccc1 | inactive | 
N=c1oc2ccccc2cc1C(=O)N/N=C/c1ccccc1 | inactive | 
Nc1ccc(C(=O)N2CCN(S(=O)(=O)c3ccc(Cl)cc3)CC2)cc1[N+](=O)[O-] | 13.1 µM (active) | 
Cn1c(N2CCOCC2)c(C=O)c2ccccc21 |  | 37.2% [at 0.00184 µM] (inactive)
O=C(CN1C(=O)NC2(CCOc3ccccc32)C1=O)NCc1ccc(F)cc1 (stereo not drawn) | inactive | 
N#Cc1ccc(OCC(=O)NC(=O)NC2CCS(=O)(=O)C2)cc1 (stereo not drawn) | inactive | 
CCOC(=O)c1nnn(-c2nonc2-n2cccc2)c1CN1CCOCC1 | 7.38 µM (active) | 

SMILES | Potency | activity change, negative = inhibition
O=C(NCc1ccccn1)Nc1ccc(F)cc1 | inactive | 
O=C(CN1CCN(C2CCS(=O)(=O)C2)CC1)N1N=C(c2ccc(Cl)cc2)CC1c1ccco1 (stereo not drawn) | inactive | 
CCCC(=O)Nc1nnc(-c2ccccc2)o1 | inactive | 
Cn1nccc1C(=O)N1CCCC(C(=O)c2ccc(Oc3ccccc3)cc2)C1 (stereo not drawn) | inactive | 
CC(C)=CCCC1(C)C=Cc2c(ccc3c2[nH]c2cc(O)c(C)cc23)O1 (stereo not drawn) | 9.28 µM (active) | 
CCN(CC)CCOc1ccc2c(c1)C(=NNC(=O)c1ccccn1)c1cc(OCCN(CC)CC)ccc1-2 | 0.37 µM (active) | 
COc1ccc(CSc2nnnn2-c2ccc(C(=O)O)cc2)cc1 | inactive | 
CC(=O)N(C)c1ccc(NC(=O)Nc2cccc3ccccc23)cc1 | inactive | 
CCC(=O)N1c2ccc(S(=O)(=O)NCc3ccco3)cc2CC1C (stereo not drawn) | inactive | 
N#Cc1ccc(Cn2cc(C(=O)c3ccco3)c3ccccc32)cc1 | inactive | 
COc1ccccc1Nc1nnc(SC(C)C(=O)NC2CC2)s1 (stereo not drawn) | 10.4 µM (active) | 
O=C(/C=C/c1cccc([N+](=O)[O-])c1)N1CCN(Cc2ccccc2)CC1 | inactive | 
CCOc1ccc(CCNC(=O)COC(=O)c2ccc(F)c(S(=O)(=O)N3CCOCC3)c2)cc1OCC | 14.7 µM (active) | 
COc1ccccc1CN(C)C(=O)C1(c2ccc(Cl)cc2)CC1 | inactive | 
CC(C)C(=O)Nc1cccc(NC(=S)NC(=O)C(c2ccccc2)c2ccccc2)c1 | 11.7 µM (active) | 
COc1cccc(CNc2ncc(-c3ccccc3)n2C)c1 | inactive | 
COc1cccc(CNS(=O)(=O)c2ccc3c(c2)N(C(C)=O)CCS3)c1 | inactive | 
N=c1n(CCc2ccccc2)c2ccccc2n1Cc1ccccc1F | 9.28 µM (active) | 
CCN(CC)CCN(C(=O)c1ccc(S(=O)(=O)N2CCOCC2)cc1)c1nc2cc3c(cc2s1)OCCO3 | inactive | 
CC(=O)Oc1cccc(N2C(=O)CC(Nc3ccc(N4CCOCC4)cc3)C2=O)c1 (stereo not drawn) | inactive | 
CC(=O)c1ccc(Cc2ncc(C(F)(F)F)cc2Cl)s1 | 13.1 µM (active) | 
OCC[C@H]1C[C@H](O)[C@@H](O)[C@]2(CCc3ccccc3O2)O1 | inactive | 
N#Cc1ccc(C(c2nnnn2CCc2ccccc2)N2CCCCCC2)cc1 (stereo not drawn) | 1.65 µM (active) | 
CCOc1ccc2nc(N(CCN(C)C)C(=O)c3ccc4ccccc4c3)sc2c1 | inactive | 
CCC(=O)Nc1nnc(S(=O)(=O)N2CCCc3ccccc32)s1 | inactive | 
